Screening data from PubChem.
Sfp inh: qHTS Assay for Inhibitors of Bacillus subtilis Sfp phosphopantetheinyl transferase (PPTase); AID 1490, 2009; Potency, µM, inactives show largest response in the series, negative = inhibition, most hits filed as inhibitors; Biochemical Sfp PPTase activity, qHTS; 3.5% of 310,000 active;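 note: the enzyme is Sfp with the accession as filed and its product quenches rhodamine fluorescence; 0% = enzyme reaction without inhibitor and -100% = no enzyme wells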
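Fluorescence-quenching assay with 15 nM Sfp, 5 uM rhodamine-CoA and 12.5 uM BHQ-2-labelled ybbR peptide in pH 7.6 Hepes/MgCl2 buffer. Enzyme was pre-incubated with compound for 15 min at room temperature. Rate was taken from the 30-min fluorescence change (525/598 nm).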
VDR inh: Inhibitors of the vitamin D receptor (VDR): qHTS; AID 504847, 2011; VDR-SRC2-3 peptide fluorescence polarization, 2 h; 0.93% of 400,000 active; Potency, µM, inactives show max response, negative = inhibition, actives largely listed as inhibitors
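Fluorescence polarization assay of small-molecule disruption of VDR binding to coregulator peptide SRC2-3. Compounds and controls pin-transferred, then read after 2 h incubation at ambient room temperature.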
Tau fluor cs: Counterscreen qHTS for Inhibitors of Tau Fibril Formation, Fluorescence Polarization. tau K18 P301L Alexa594 fluorescence, heparin fibrillization. Potency, µM (top dose mostly 57.7 µM), without a hit: at the highest dose activity change, negative = decrease. 0.93% of 280,000 active. AID 1463, 2008; note: nearly all actives have a fitted effect of over 55% in size
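Human K18 P301L tau (15 uM unlabeled plus 0.24 uM Alexa 594-labeled, final) in 100 mM sodium acetate pH 7 was mixed with compound and 20 uM heparin and incubated 6 hr at 37 C.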
PLK1 PBD block: qHTS for Inhibitors of PLK1-PDB (polo-like kinase 1 - polo-box domain): Primary Screen. Serine/threonine-protein kinase PLK1 (Homo sapiens), P53350. Plk1 PBD binding of FITC phosphopeptide, fluorescence polarization. Potency, µM, for the others: max response, negative = inhibition, most hits filed as inhibitors. 2.8% of 360,000 active; note: series mostly up to about 57 µM; nearly all actives have a fitted effect of over 65% in size
Target sequence (P53350 whole entry, looked up, the tested form may be a part): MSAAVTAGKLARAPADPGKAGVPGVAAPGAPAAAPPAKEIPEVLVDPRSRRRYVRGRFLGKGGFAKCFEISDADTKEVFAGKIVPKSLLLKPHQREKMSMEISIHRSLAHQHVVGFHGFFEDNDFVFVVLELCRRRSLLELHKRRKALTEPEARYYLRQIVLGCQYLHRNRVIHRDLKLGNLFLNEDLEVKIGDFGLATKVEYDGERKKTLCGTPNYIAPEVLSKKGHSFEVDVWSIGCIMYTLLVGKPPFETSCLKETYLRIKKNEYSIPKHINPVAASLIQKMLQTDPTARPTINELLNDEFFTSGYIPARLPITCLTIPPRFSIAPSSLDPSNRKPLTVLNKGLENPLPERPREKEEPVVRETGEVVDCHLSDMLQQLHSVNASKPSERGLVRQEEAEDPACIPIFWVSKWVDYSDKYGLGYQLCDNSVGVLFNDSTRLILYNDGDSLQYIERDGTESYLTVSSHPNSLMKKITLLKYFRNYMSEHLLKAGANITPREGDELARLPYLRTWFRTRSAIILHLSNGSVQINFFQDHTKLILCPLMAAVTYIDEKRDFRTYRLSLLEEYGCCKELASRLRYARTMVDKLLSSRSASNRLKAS
Tau fibril ThT: qHTS for Inhibitors of Tau Fibril Formation, Thioflavin T Binding; 2.1% of 270,000 active; Potency, µM (series often up to 57.4 µM), for the others: at the highest dose activity, negative = inhibition, hits mostly inhibitors; recombinant tau K18 P301L (four-repeat tau fragment), heparin-induced fibrillization, ThT fluorescence; note: nearly all actives have a fitted effect of over 55% in size
Target sequence (P10636 561-689 P618L limits assumed): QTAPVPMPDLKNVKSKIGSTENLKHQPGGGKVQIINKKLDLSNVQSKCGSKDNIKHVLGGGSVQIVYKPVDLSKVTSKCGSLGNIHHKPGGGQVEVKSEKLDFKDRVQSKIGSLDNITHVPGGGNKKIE
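Heparin-induced fibrillization of the P301L-mutant K18 repeat-domain fragment of human tau was followed by ThT binding in quantitative high-throughput format.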
Tau FP inhib: qHTS for Inhibitors of Tau Fibril Formation, Fluorescence Polarization | Potency, µM (titrated, usually from 57.7 µM), for inactives: at the top dose activity, negative = inhibition, usual class: inhibitors | 0.39% of 280,000 active | Microtubule-associated protein tau (Homo sapiens), P10636 | AID 1468, 2008 | K18 P301L tau heparin fibrillization, Alexa594 FP, 6 h; note: nearly all actives have a fitted effect of over 55% in size
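Read-out: fluorescence polarization of Alexa 594-labeled tau (0.24 uM), 555 nm excitation, 632 nm emission. Mixtures held 15 uM unlabeled K18 P301L, compound and 20 uM heparin, pH 7 acetate buffer, incubated 6 hr at 37 C.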
An asterisk follows results filed as active; ? = inconclusive; . = no result shown; [ ] = remark or other dose. Hits are enriched below; roughly 6% of the tested compounds scored in any of these assays. Calls come from the whole dose curve; as a rule, active = well fitted curve in the direction sought with a large enough effect; inconclusive = small, poorly fitted or top-dose-only effect, or another doubt; inactive = no such curve, though single readings can be large; an effect the other way counts as inactive or inconclusive. Unless noted, % is set by controls: 0 for no effect and ±100 for the full control effect; potency is the fitted concentration of half-maximal effect.

SMILES | Sfp inh | VDR inh | Tau fluor cs | PLK1 PBD block | Tau fibril ThT | Tau FP inhib
Cc1nc(N/N=C\c2ccc3c(c2)OCO3)sc1C | -1% | 1% | . | -7% | . | .
CC(=O)N1CN(Cc2ccccn2)Cc2c1sc1c2CCCC1 | 45µM* | -8% | -5% | -17% | ? | -7%
O=C1c2ccccc2C(=O)N1c1cccc(-c2csc(Nc3ccc4c(c3)OCO4)n2)c1 | ? | . | 7.9µM*[quencher] | . | 8.9µM* | ?
CO/N=C(\C(=O)O)c1csc(NN=C(C)C)n1 | 35µM* | -12% | -26% | -4% | ? | -6%
CCN(CC)C(=O)[C@H]1C[C@H](CC(=O)NCCN2CCOCC2)C(=O)N2CCc3c([nH]c4cc(-c5ccco5)ccc34)[C@]12C | . | -16% | . | 3% | . | .
COc1ccc(NC(=O)C2CCCN(S(=O)(=O)c3ccc4c(c3)CCCC(=O)N4)C2)c(OC)c1 (stereo not given) | . | 6% | -7% | . | 1% | -1%
CN1C(=O)CCC(CCC(=O)O)(c2ccccc2O)C1=O (stereo not given) | 9% | -6% | . | 2% | . | .
O=C(NC1CCN(C(=S)NCCc2ccccc2)CC1)C1CC1 | ? | 9% | -3% | -14% | 4% | -7%
Cc1ccccc1Cn1cc(S(=O)(=O)c2ccc(Cl)cc2)c(=O)c2cc3c(cc21)OCO3 | . | -1% | 1% | . | 6% | 3%
CCOC(=O)c1c(NC(=S)N2CCOCC2)sc2c1CCN(C(=O)OCC)C2 | 50µM* | ? | -11% | -25% | ? | -2%
O=C(COc1ccc(Br)cc1Cl)NC(=S)Nc1ccccn1 | 56µM* | -19% | . | -13% | . | .
Cc1cccc(C)c1NC(=O)Nc1cccs1 | 56µM* | 15% | -21% | -12% | ? | -13%
O=C(O)c1ccc(C(=O)c2cc([N+](=O)[O-])cc([N+](=O)[O-])c2)cc1 | . | -8% | . | 2% | . | .
CCN(CC(=O)NCc1ccc(Cl)cc1)C(=O)/C=C/c1ccccc1 | 6% | 4% | . | -4% | . | .
O=c1c(N=Nc2ccc(O)cc2)c(-c2ccccc2)[nH]n1-c1ccc([N+](=O)[O-])cc1 | 11% | -15% | ? | -16% | ? | -6%
O=C1c2cc(Br)ccc2N(Cc2ccc(Br)cc2)S(=O)(=O)C1c1cc(Cl)c(Cl)cc1[N+](=O)[O-] (stereo not given) | . | -27% | . | 21µM* | . | .
CCc1ccc2[nH]c(=O)c(CN(Cc3ccccc3)Cc3nnnn3Cc3ccco3)cc2c1 | 18µM* | 5% | -12% | -12% | -17% | 1%
CCOC(=O)C1=C(C)Nc2ccc(C)cc2S1 | 50µM* | ? | ? | ? | 16µM* | -8%
CC(C)Cn1c(/C=N/Nc2nc3ccccc3[nH]2)nc2ccccc21 | -11% | -17% | 28µM*[quencher] | -12% | ? | 13%
Cc1c(Br)c([N+](=O)[O-])nn1CC(=O)NCc1ccccc1 | 7% | ? | -4% | 12µM* | -2% | 0%
CCOC(=O)c1cnc2ccc(C(=O)OC)cc2c1Nc1ccccc1CC | . | -4% | -20% | . | ? | -15%
COc1ccc(O)c(/C=N/Nc2nc3ccccc3[nH]2)c1 | ? | -20% | ? | -4% | 14µM* | 7%
CC1CCC2=C1C[C@H](C(C)(C)O)CC[C@@H]2C (stereo not given in full) | 1% | -17% | -8% | . | -1% | 5%
COc1ccc(-c2cn[nH]c2-c2ccc(O)cc2O)cc1 | 6% | -8% | . | -7% | . | .
CC(=O)n1c(C=Nc2ccc(Cl)cc2)c(O)c2ccccc21 | ? | 7% | -7% | 6.7µM* | ? | -17%
SMILES | Sfp inh | VDR inh | Tau fluor cs | PLK1 PBD block | Tau fibril ThT | Tau FP inhib
CC(C)OC(=O)c1cccc(NC(=O)Cn2nnc3sc4c(c3c2=O)CCCC4)c1 | . | -9% | ? | . | -11% | ?
O=c1[nH][nH]c2c1[C@H](c1ccccc1)O[C@H](C1CCCCC1)C2 | . | . | . | 12µM* | . | .
COCCn1c(C)cc(O)c(C(c2ccccc2F)N2CCN(c3ccccc3)CC2)c1=O (stereo not given) | . | -10% | -2% | . | ? | ?
CN(C)CCCNc1cc(C(C)(C)C)nc2c(-c3ccc(Cl)cc3)cnn12 | 32µM* | 3% | 16µM*[quencher] | 3% | ? | 10%
Cc1cccc2sc(N(Cc3cccnc3)C(=O)C3COc4ccccc4O3)nc12 (stereo not given) | . | 20% | -10% | . | -13% | -13%
COc1ccccc1CNC(=O)CSc1ncc(S(=O)(=O)c2ccc(C)c(Cl)c2)c(=O)[nH]1 | . | 7% | -9% | . | -10% | -2%
CCC(c1nc2ccccc2[nH]1)n1c(=O)c(-c2ccco2)nc2ccccc21 (stereo not given) | . | . | . | -24% | . | .
O=C(CSc1nc2ccccc2s1)N/N=C/c1ccc(C(=O)O)cc1 | 11% | -7% | -4% | -18% | -6% | -6%
O=C(c1ccc(Cl)c(S(=O)(=O)NCc2cccnc2)c1)N1CCCC1 | . | -21% | . | -23% | . | .
CN(C1CCCCC1)S(=O)(=O)c1ccc(C(=O)O)cc1 | 17% | -4% | -4% | -4% | -6% | 0%
CCOC(=O)CSc1n[nH]c(-c2ccco2)n1 | 5% | -26% | -4% | 30µM* | -4% | -9%
CC1CCCN(CCC(=O)c2ccc(Br)cc2)C1 (stereo not given) | -14% | 79µM* | 0% | 3.4µM* | ? | 12%
CCCCOc1ccc(C(=O)CCN2CCCCC2)cc1 | -22% | 4.5µM* | 9% | ? | ? | 12%
COc1ccc(Nc2cc(C(=O)NCCCN3CCN(C)CC3)c3ccccc3n2)cc1OC | -20% | 3% | ? | -11% | ? | 9%
CCCCCCCCCCOC(=O)Cn1c(COc2ccccc2OC)[n+](C)c2ccccc21 | 45µM* | 7% | . | -11% | . | .
O=[N+]([O-])/C=C\c1ccc(N2CCOCC2)cc1 | . | 25µM* | . | 30µM* | . | .
CSCCC(NC(=O)c1ccco1)C(=O)NCC1CCCO1 (stereo not given) | . | -15% | . | -21% | . | .
O=C(CN1CCN(C(=O)C2CCCO2)CC1)Nc1ccc(Cl)cc1 (stereo not given) | -6% | 7% | . | -3% | . | .
O=C(Nc1cccc([N+](=O)[O-])c1)c1ccncc1 | 14% | -1% | -5% | 4% | -3% | 5%
COc1ccc(-c2nc(CS(=O)CC(=O)NC3CCCC3)c(C)o2)cc1 (stereo not given) | 13% | ? | . | 27µM* | . | .
